Hit rate of the full screen: of about 420,000 compounds, about 64,000 (15%) were called active. Another 27% or so got no clear call; they are omitted. The call rests on the fitted dose curve; in most records, active means well fitted inhibition curve with a large enough effect; inconclusive means small, poorly fitted or top-dose-only effect; inactive means flat fitted curve, though single readings scatter. Not all results are given here. A call without a number means that no potency is given here. Peptide text beside a SMILES is read from it. * marks the point of attachment. Bz = O=C(c1ccccc1)*
Potency means the concentration at half of the fitted maximal effect.

The experiment can be described thus: qHTS for Inhibitors of human tyrosyl-DNA phosphodiesterase 1 (TDP1): qHTS in cells in absence of CPT. Further: nearly all actives have a fitted effect of over 55% in size. Particulars: DT40 Tdp1-/- hTDP1 cells, no CPT, ATP luminescence, 48 h; activity change, negative = growth inhibition: at 46.2 µM (top of the series). The procedure, abridged: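 Cells were dispensed at 400 per well, compounds added by pin tool, plates incubated ≥48 hr at 37 °C, then CellTiter-Glo added for 30 min at room temperature before luminescence reading. Line: DT40 Tdp1-/- complemented with hTDP1; camptothecin omitted.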
For orientation: qHTS replaces the single test concentration by a dilution series.
For `O=C(NCc1cccnc1)Nc1ccccc1F`, the Potency result was “inactive”.

`COc1ccc(C(=O)OCC(=O)NCCCc2ccccc2)cc1OC`: the Potency entry is “inactive”.

In the case of `O=C(Oc1cc(OC(=O)c2ccccc2)c2c(c1)OC(c1ccc(OC(=O)c3ccccc3)c(OC(=O)c3ccccc3)c1)[C@@H](OC(=O)c1ccccc1)C2)c1ccccc1` (stereo partly drawn), the Potency entry was “inactive”.

For the compound `Cn1ncc([N+](=O)[O-])c1C(=O)Nc1cc(Cl)ccc1Cl`, the Potency entry is “inactive”.

As to `CCOC(=O)c1c(NC(=O)CCl)sc(C(=O)N(CC)CC)c1C`, the Potency is 13 µM (active).

For the compound `Cc1cccc(C(=O)N2CCc3c([nH]c4ccccc34)C2CC(C)C)n1` (stereo not drawn), the Potency entry was “inactive”.

Turning to `O=C(NC(Cc1ccccc1)C(=O)N1CCCC1C(=O)O)c1ccccc1` (stereo not drawn) (Bz-Phe-Pro-OH; configuration not given here), the Potency result is “inactive”.

Consider `O=C(NCc1ccc(F)cc1)c1cc(C2CCCCN2C(=O)c2ccccn2)on1` (stereo not drawn), for which the Potency is 20.6 µM (active).

Consider `CO/N=C(\C(=O)N[C@@H]1C(=O)N2C(C(=O)O)=CCS[C@H]12)c1csc(N)n1`, for which the Potency result was “inactive”.

For `Cc1ccc(N2CCN(c3ccc(C)cc3)C2c2ccccn2)cc1`, the Potency result was “inactive”.

On to `CCCC12CN3CC(CCC)(CN(C1)C3c1c[nH]c3ccc(OC)cc13)C2=O` (stereo not drawn), for which the Potency was 10.3 µM (active).

For the compound `COc1ccc(S(=O)(=O)N2CCOCC2)cc1NC(=O)CSc1ncnc2ccccc12`, the Potency result was “inactive”.

For `O=c1[nH]c(CN2CCOCC2)nc2cc(Cl)ccc12`, the Potency entry was “inactive”.

In the case of `NC(=S)NN=Cc1ccc(OC(=O)COc2cc(Cl)c(Cl)cc2Cl)cn1`, the Potency is 5.8 µM (active).

Turning to `Cc1cc(C)cc(NC(=O)c2cccc(NC(=O)C3C4CC5OC(=O)C3C5C4)c2)c1` (stereo not drawn), the Potency result is “inactive”.

For `NNC(=O)CSc1nnc(-c2ccccc2)n1-c1ccccc1`, the Potency entry is “inactive”.

In the case of `CN1CCN(C(=O)Cn2c(C(F)(F)F)nc3ccccc32)CC1`, the Potency result is “inactive”.

As for `Cc1cc(-c2ccnc(-n3ncc(C(=O)NCCc4ccncc4)c3C)n2)c(C)s1`, the Potency result is “inactive”.

Turning to `COc1ccc(C(C#N)(CC(=O)O)c2cnccn2)cc1OC` (stereo not drawn), the Potency result is “inactive”.

Consider `COc1ccccc1CCC(=O)OCC(=O)N1CCN(S(=O)(=O)c2ccc(C)cc2C)CC1`, for which the Potency is 23.1 µM (active).

Consider `O=c1c(=O)n(Cc2c(F)cccc2Cl)ccn1Cc1ccccc1`, for which the Potency result is “inactive”.

On to `CN(Cc1ccc2nsnc2c1)Cc1nc(Cc2cccc(F)c2)no1`, for which the Potency entry is “inactive”.

As for `Cn1c(CCc2ccccc2)nnc1SCC(N)=O`, the Potency entry is “inactive”.

`CCCCOc1ccc(C(=O)NCc2ccncc2)cc1`: the Potency entry was “inactive”.

Regarding `COc1ccc(/C=N/NC(=O)c2ccc3c(c2)OCCO3)c(OC)c1`, the Potency entry was “inactive”.

`S=C(Nc1ccc(Br)cc1)NC1CCN(Cc2ccccc2)CC1`: the Potency is 23.1 µM (active).

As to `O=S(=O)(NC1CCCCC1N1CCC(O)CC1)c1ccc(Cl)cc1` (stereo not drawn), the Potency result was “inactive”.

On to `O=C(CCc1ccc(S(=O)(=O)N2CCOCC2)cc1)OCC(=O)c1ccc(Br)cc1`, for which the Potency result was “inactive”.

Turning to `CC(CC(=O)N1CCN(c2ccccc2)CC1)c1ccccc1` (stereo not drawn), the Potency result is “inactive”.

Take `Cn1c(C(=O)N2CCC(C(N)=O)CC2)cc2c(=O)n(C)c3ccccc3c21`: the Potency entry is “inactive”.

With `CC(C)(C)C(=O)c1c(N)[nH]c(C(=O)c2ccccc2)c1-c1ccc(F)cc1`, the Potency result was “inactive”.

As to `CCOc1ccccc1NC(=S)N1CCN(c2cccc(C)c2C)CC1`, the Potency is 8.2 µM (active).

For the compound `O=C(CSc1nc(=O)[nH]c2c1CCCC2)Nc1cc(C(F)(F)F)ccc1Cl`, the Potency was 16.4 µM (active).

`COCCNc1ncnc2c1nc1n2CCCC1`: the Potency result was “inactive”.

Turning to `CCn1nnnc1SCC(=O)c1ccc(C)cc1C`, the Potency result is “inactive”.

For the compound `CCCC/S(C)=N/S(=O)(=O)c1ccc(C)cc1` (stereo not drawn), the Potency entry was “inactive”.

For `Cc1cccc(NC(=O)N2CCN(C)c3ncccc32)c1C`, the Potency result is “inactive”.

`COc1ccc(-c2noc(CNC(=O)C(C)Oc3ccccc3)n2)cc1` (stereo not drawn): the Potency entry was “inactive”.

As to `Cc1nn(-c2ccccc2)c(C)c1C(=O)OCC(=O)NC(=O)NC1CCCCC1`, the Potency was 29.1 µM (active).

On to `O=C(C[C@H]1C[C@H](C(=O)N2CCOCC2)[C@@]2(CCC3CCCC3)c3[nH]c4ccc(Cl)cc4c3CCN2C1=O)NCc1ccco1`, for which the Potency is 23.1 µM (active).

`Cc1ccc(NC(=O)CN(C)C(=O)COC(=O)c2nccnc2N)cc1`: the Potency result was “inactive”.

Regarding `CCCN1C(=O)C(O)(CC(=O)c2ccc(CC)cc2)c2cc(Br)ccc21` (stereo not drawn), the Potency was 6.51 µM (active).

On to `Cc1ccc(S(=O)(=O)/N=C(/Nc2ccc3[nH]c(=O)[nH]c3c2)c2ccccc2)cc1`, for which the Potency entry is “inactive”.

For `Cc1nc2ccccn2c(=O)c1NC(=O)c1ccc(Br)o1`, the Potency entry was “inactive”.

For the compound `COc1cccc(NC(=O)C(Sc2nnnn2C)c2ccccc2)c1` (stereo not drawn), the Potency result is “inactive”.

With `COc1ccc(-c2nn(-c3ccccc3)cc2/C=N/Nc2ccccn2)cc1OC`, the Potency was 5.8 µM (active).

On to `C[C@@H]1NC(=O)[C@@]2(C)[C@@H](c3ccccc3)[C@H]3COc4ccccc4[C@@H]3N2C1=O`, for which the Potency entry is “inactive”.

On to `O=C(CN1C(=O)NC2(CCc3ccccc32)C1=O)NC1CCCCC1` (stereo not drawn), for which the Potency entry is “inactive”.

For `Cc1cc(=O)n2c3c(cccc13)CCC2`, the Potency entry was “inactive”.

For `COC(=O)Cc1nc2ccccc2[nH]1`, the Potency result was “inactive”.

On to `CCCn1c(SCC(=O)c2ccc3c(c2)OCCO3)nnc1C(C)C`, for which the Potency was 20.6 µM (active).

In the case of `O=C(CCN1C(=O)C2C3C=CC(C3)C2C1=O)Oc1ccc2ccccc2c1` (stereo not drawn), the Potency entry is “inactive”.

With `CCN(CC)CCCNC(=O)CCn1nc(-c2ccc(Cl)cc2)ccc1=O`, the Potency entry is “inactive”.

With `Cc1cccc(S(=O)(=O)c2cn(Cc3ccccc3)c3cc(N4CCOCC4)c(F)cc3c2=O)c1`, the Potency is 20.6 µM (active).

For the compound `COc1ccccc1NC(=O)C(C)OC(=O)CC1CCCC1` (stereo not drawn), the Potency entry is “inactive”.

As to `N#Cc1cc2[nH]c(=O)c(=O)[nH]c2cc1[N+](=O)[O-]`, the Potency result is “inactive”.

Consider `CC(C)C[C@H](NC(=O)N1CCn2c1nc1ccccc12)C(=O)NC1CC1`, for which the Potency entry is “inactive”.

In the case of `O=S(=O)(c1ccccc1)N1CCC2(CC1)CN(Cc1nccs1)C2`, the Potency entry is “inactive”.

Take `CC(Sc1nncn1C)C(=O)Nc1cc(C(F)(F)F)ccc1N1CCOCC1` (stereo not drawn): the Potency result was “inactive”.

On to `COc1ccc(Br)cc1/C=N/Nc1ccc(Cl)c(C(=O)O)c1`, for which the Potency result was “inactive”.

`COc1ccc(Cl)cc1C(=O)NCC#N`: the Potency result is “inactive”.

Regarding `c1ccc2cc3c(NCCN4CCOCC4)ccnc3cc2c1`, the Potency was 20.6 µM (active).

Consider `CCc1nc2cccnc2n1-c1ccc(C(=O)O)cc1`, for which the Potency result is “inactive”.

Turning to `Cc1noc(C)c1S(=O)(=O)N(C)C[C@H]1Oc2ccc(NC(=O)C3CC3)cc2C(=O)N([C@H](C)CO)C[C@@H]1C`, the Potency result was “inactive”.

On to `O=C(O)C1CCN1C1CCCCC1` (stereo not drawn), for which the Potency result was “inactive”.

With `COc1cc(C)c(S(=O)(=O)N2CCOCC2)c(C)c1C`, the Potency entry is “inactive”.

On to `Cc1cc(C)cc(NC(=O)CCCc2nc(-c3ccccc3Cl)no2)c1`, for which the Potency entry was “inactive”.

With `Cc1c(C(=O)NCC2CC2)sc(=O)n1Cc1cccc(F)c1`, the Potency entry was “inactive”.

Turning to `O=c1[nH]c2c(c(=O)n1Cc1ccccc1)CCC2`, the Potency entry is “inactive”.

Take `O=C(Cc1ccc(NC(=O)C2CCCN(C(=O)C3CCCCC3)C2)cc1)Nc1cccc(C(=O)N2CCCCC2)c1` (stereo not drawn): the Potency result is “inactive”.

In the case of `CC(C)(C)N1C(=O)[C@H]2[C@@H](c3ccc(Br)cc3)N3C(=O)N(c4cccc(Cl)c4)C(=O)[C@@]3(C)[C@H]2C1=O`, the Potency entry is “inactive”.

Consider `O=C(O)CN(Cc1ccco1)S(=O)(=O)c1ccc(F)cc1`, for which the Potency result is “inactive”.

On to `Cc1nc2cc(NC(=O)CSc3nc4c(C)cccc4cc3C#N)ccc2s1`, for which the Potency result was “inactive”.

Turning to `Cc1oc2c(c1C(=O)Nc1ccc(F)c(F)c1)C1=NCCN1C=N2`, the Potency entry is “inactive”.

In the case of `Cc1cc(C)c(C)c(S(=O)(=O)Nc2ccc(O)cc2)c1C`, the Potency was 11.6 µM (active).

Consider `Cn1cnnc1SCC(=O)Nc1ccc(N2CCOCC2)cc1`, for which the Potency entry was “inactive”.

`COc1cccc(/C=N/NC(=O)C(=O)N2CCCC2)c1`: the Potency entry was “inactive”.

As for `Cc1ccc(NC(=O)c2cc(S(=O)(=O)NCCC3=CCCCC3)ccc2F)cc1C`, the Potency is 25.9 µM (active).

As to `O=C(c1ccccc1)c1ccc2nc(N3CCCCC3)c3nncn3c2c1`, the Potency was 13 µM (active).

Take `Nc1nc2cc(Cl)ccc2n1N`: the Potency result was “inactive”.

With `CCOc1ccccc1-c1nc(CN2CCC(C(=O)N3CCOCC3)CC2)c(C)o1`, the Potency entry was “inactive”.

On to `Cc1ccccc1CSCCNC(=O)C1CCN(S(=O)(=O)Cc2ccccc2)CC1`, for which the Potency entry is “inactive”.

As to `CCc1ccccc1NC(=O)CSc1nnc(CCNC(=O)OC(C)(C)C)o1`, the Potency entry is “inactive”.

As to `NNc1nnc(NN)c2ccccc12`, the Potency entry was “inactive”.

On to `COc1cccc(/C=C2\SC(=N)N(c3ccc(F)cc3)C2=O)c1`, for which the Potency entry is “inactive”.

Consider `CCSc1nnc(NC(=O)Cc2ccccc2OC)s1`, for which the Potency entry is “inactive”.

Regarding `CC(C(=O)O)n1cnc2sc3c(c2c1=O)CCCC3` (stereo not drawn), the Potency result is “inactive”.

As to `O=c1nc(NO)ccn1C1CCCO1` (stereo not drawn), the Potency entry was “inactive”.

Consider `CN1CCC2(CC1)NC(=O)NC2=O`, for which the Potency entry was “inactive”.

`O=c1[nH]c(/C=C\c2cccc(C(F)(F)F)c2)nc(O)c1[N+](=O)[O-]`: the Potency result is “inactive”.

`CCOc1ccc(/C=N/Nc2nncc(-c3ccccc3)n2)cc1OC`: the Potency is 14.6 µM (active).

On to `Cc1csc2nc(COc3ccc(NC(=O)COc4ccccc4)cc3)cc(=O)n12`, for which the Potency entry was “inactive”.

Turning to `CCc1ccc(CNC(=O)C2CCCN(c3nc4ccccc4o3)C2)cc1` (stereo not drawn), the Potency entry was “inactive”.

Turning to `C=CCSc1ccc(S(=O)(=O)N2CCN(C)CC2)cn1`, the Potency entry was “inactive”.

`Cc1ccc(S(=O)(=O)N2CCN(C(=O)CCC(=O)NC3CCCc4ccccc43)CC2)cc1` (stereo not drawn): the Potency entry was “inactive”.

`Cc1ccc(-c2csc(N3CCN(c4cc5c(cc4Cl)nc(-c4ccncc4)n5CCOCCO)CC3)n2)cc1`: the Potency is 29.1 µM (active).

For the compound `Cc1ccc(-n2nc(CO)c(C(=O)NCCc3ccccc3)n2)cc1`, the Potency entry is “inactive”.

Regarding `CC(C)N(Cc1nnc(-c2ccc(Cl)cc2)o1)C(=O)C1=COCCO1`, the Potency entry is “inactive”.

For `COc1ccc(Cn2cc(CN3CCS(=O)(=O)N(Cc4ccc(-c5cccc(Cl)c5)cc4)C(C)C3=O)nn2)cc1` (stereo not drawn), the Potency is 25.9 µM (active).

As for `C/C(CCc1ccccc1)=N\NC(=O)c1ccc(CN2CCOCC2)cc1`, the Potency result was “inactive”.

With `O=C(CCCn1c(=O)oc2ccccc21)Nc1cccnc1`, the Potency entry is “inactive”.

Take `Cc1ccc(S(=O)(=O)N(Cc2ccc(Cl)cc2)c2ccccc2C(=O)NCc2cccnc2)cc1`: the Potency was 23.1 µM (active).

For the compound `COc1ccc(S(=O)(=O)N2CCC(C(=O)N3CCCC3)CC2)cc1C`, the Potency entry is “inactive”.

(Values after PubChem BioAssay AID686978 (National Center for Advancing Translational Sciences (NCATS), 2013).)
